# According to PMC7862700, “An all-to-all approach to the identification of sequence-specific readers for epigenetic DNA modifications on cytosine”:
# Legend:
# Assay in all cases: DAPPL (digital affinity profiling via proximity ligation, sequencing); 10 mM Tris-HCl pH 7.5, 50 mM NaCl, 1 mM DTT, 4% glycerol, room temperature, 30 min; GST-TFs on glutathione beads, 16-mer random dsDNA library, 0.1% formaldehyde crosslink after washing; high values mean tight binding
# FLI1 = target: T1, FLI1 (Homo sapiens, UniProt Q01543 1-452); settings: protein: recombinant; tags: N-terminal GST; dsDNA, one strand shown
# T1 sequence: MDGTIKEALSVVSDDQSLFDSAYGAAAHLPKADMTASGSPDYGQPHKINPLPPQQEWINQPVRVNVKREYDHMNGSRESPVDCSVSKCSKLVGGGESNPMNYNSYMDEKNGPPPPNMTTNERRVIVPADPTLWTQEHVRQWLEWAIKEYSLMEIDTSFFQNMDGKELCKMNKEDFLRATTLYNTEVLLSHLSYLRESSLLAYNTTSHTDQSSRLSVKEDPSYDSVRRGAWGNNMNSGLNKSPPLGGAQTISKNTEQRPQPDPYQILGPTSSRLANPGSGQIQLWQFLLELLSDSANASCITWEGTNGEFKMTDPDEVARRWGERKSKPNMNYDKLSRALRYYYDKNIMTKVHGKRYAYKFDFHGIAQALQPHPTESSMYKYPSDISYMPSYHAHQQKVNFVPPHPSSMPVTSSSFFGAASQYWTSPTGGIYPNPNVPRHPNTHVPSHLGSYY
# Method in brief: (§1)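 Each value of binding signal is a hexamer's read frequency for a factor divided by the same hexamer's frequency in the tag-only sample. Barcoded, bead-captured GST fusions of human transcription factors made in yeast were pooled with that sample and incubated with 200 nmole of a random double-stranded 16-mer DNA library in Tris/NaCl/DTT/glycerol buffer at room temperature for 30 min. Washing, 0.1% formaldehyde crosslinking, proximity ligation, PCR and Illumina NextSeq500 sequencing followed.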
# ELK1 = target: T2, ELK1 (Homo sapiens, UniProt P19419 1-428); settings: protein: recombinant; tags: N-terminal GST; dsDNA, one strand shown
# T2 sequence: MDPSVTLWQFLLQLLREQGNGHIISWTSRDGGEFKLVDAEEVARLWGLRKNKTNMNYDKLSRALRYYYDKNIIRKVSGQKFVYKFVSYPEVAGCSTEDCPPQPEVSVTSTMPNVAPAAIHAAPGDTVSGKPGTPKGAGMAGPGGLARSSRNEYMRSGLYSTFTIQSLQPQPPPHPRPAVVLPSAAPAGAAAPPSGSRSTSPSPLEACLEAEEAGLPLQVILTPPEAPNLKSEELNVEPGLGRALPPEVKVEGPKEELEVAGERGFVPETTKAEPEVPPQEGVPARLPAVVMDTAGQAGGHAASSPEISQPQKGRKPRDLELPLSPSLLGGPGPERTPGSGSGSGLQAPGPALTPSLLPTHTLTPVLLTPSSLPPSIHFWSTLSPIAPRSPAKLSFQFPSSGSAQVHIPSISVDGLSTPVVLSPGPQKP
# Method in brief: as §1
# GABPA = target: T3, GABPA (Homo sapiens, UniProt Q06546 1-454); settings: protein: recombinant; tags: N-terminal GST; dsDNA, one strand shown
# T3 sequence: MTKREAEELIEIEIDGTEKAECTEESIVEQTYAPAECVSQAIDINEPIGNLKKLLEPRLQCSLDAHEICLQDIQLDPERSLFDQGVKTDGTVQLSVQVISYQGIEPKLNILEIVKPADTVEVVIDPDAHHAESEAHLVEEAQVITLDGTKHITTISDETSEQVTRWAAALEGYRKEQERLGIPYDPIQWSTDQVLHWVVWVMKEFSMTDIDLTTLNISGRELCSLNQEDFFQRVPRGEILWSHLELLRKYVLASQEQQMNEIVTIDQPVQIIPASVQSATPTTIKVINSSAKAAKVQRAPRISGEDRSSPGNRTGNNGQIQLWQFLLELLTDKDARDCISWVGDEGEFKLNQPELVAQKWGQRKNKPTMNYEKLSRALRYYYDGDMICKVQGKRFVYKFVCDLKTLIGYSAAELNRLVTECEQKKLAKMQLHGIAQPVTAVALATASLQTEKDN
# Method in brief: as §1
# ERG = target: T4, ERG (Homo sapiens, UniProt P11308 1-479); settings: protein: recombinant; tags: N-terminal GST; dsDNA, one strand shown
# T4 sequence: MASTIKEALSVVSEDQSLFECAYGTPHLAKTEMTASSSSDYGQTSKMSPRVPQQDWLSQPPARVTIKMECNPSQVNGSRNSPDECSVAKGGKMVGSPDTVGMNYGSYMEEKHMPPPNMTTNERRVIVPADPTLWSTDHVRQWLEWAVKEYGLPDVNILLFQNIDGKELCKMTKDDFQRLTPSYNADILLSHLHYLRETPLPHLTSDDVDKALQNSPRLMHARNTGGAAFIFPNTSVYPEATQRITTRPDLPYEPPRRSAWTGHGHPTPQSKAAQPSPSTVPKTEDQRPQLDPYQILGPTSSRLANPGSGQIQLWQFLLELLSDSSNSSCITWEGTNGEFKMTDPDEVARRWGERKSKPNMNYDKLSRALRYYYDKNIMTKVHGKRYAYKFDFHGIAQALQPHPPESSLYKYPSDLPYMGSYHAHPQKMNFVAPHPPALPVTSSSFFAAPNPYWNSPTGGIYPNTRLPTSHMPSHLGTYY
# Method in brief: as §1
# ELF1 = ELF1 (Homo sapiens, UniProt P32519 1-619); settings: protein: recombinant; tags: N-terminal GST; dsDNA, one strand shown
# ELF1, sequence (P32519 whole entry): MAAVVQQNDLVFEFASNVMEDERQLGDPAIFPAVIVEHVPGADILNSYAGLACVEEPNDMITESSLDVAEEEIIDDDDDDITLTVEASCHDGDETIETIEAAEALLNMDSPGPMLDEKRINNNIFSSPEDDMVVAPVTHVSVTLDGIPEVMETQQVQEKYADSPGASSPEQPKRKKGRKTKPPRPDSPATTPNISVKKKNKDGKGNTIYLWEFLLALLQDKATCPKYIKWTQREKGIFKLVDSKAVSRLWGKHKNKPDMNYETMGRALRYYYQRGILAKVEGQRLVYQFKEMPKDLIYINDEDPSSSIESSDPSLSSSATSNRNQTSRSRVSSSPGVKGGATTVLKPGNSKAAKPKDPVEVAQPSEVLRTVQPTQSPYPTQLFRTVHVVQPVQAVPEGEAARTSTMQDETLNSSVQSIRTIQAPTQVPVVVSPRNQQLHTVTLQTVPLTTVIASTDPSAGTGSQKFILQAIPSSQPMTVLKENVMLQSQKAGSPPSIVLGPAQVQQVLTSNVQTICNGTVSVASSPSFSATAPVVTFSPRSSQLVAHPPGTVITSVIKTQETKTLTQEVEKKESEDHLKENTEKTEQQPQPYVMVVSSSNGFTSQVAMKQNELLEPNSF
# Method in brief: as §1
# EHF = target: T5, EHF (Homo sapiens, UniProt Q9NZC4 1-300); settings: protein: recombinant; tags: N-terminal GST; dsDNA, one strand shown
# T5 sequence: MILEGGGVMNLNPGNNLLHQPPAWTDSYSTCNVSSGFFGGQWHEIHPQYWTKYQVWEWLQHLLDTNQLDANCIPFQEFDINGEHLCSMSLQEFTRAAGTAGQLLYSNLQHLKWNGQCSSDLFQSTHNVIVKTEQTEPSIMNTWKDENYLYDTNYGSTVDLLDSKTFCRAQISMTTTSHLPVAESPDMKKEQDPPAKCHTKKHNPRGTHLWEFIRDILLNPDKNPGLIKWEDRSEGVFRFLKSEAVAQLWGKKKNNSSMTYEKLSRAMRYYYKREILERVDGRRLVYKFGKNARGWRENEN
# Method in brief: as §1
# SPI1 = SPI1 (Homo sapiens, UniProt P17947 1-270); settings: protein: recombinant; tags: N-terminal GST; dsDNA, one strand shown
# Method in brief: as §1
# SPIB = SPIB (Homo sapiens, UniProt Q01892 1-262); settings: protein: recombinant; tags: N-terminal GST; dsDNA, one strand shown
# SPIB, sequence (Q01892 whole entry): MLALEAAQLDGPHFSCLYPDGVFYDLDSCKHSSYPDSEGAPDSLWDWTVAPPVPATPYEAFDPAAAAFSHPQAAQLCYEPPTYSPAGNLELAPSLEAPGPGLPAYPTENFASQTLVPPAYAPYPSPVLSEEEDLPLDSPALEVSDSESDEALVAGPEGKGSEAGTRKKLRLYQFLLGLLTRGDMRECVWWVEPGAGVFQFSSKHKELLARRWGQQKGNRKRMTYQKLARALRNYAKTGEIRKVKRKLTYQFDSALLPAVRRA
# Method in brief: as §1
# ELK3 = target: T6, ELK3 (Homo sapiens, UniProt P41970 1-407); settings: protein: recombinant; tags: N-terminal GST; dsDNA, one strand shown
# T6 sequence: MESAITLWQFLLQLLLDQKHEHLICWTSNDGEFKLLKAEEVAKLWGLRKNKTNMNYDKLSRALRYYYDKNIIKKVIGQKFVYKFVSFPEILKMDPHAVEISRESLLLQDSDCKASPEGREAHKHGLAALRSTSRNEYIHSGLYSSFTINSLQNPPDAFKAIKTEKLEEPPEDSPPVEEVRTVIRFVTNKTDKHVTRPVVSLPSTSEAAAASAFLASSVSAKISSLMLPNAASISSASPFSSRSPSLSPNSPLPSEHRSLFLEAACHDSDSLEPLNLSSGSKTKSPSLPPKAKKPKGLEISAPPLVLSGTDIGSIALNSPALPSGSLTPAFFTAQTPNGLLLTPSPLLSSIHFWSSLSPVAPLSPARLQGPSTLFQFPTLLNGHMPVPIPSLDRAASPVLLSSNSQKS
# Method in brief: as §1
# FEV = target: T7, FEV (Homo sapiens, UniProt Q99581 1-238); settings: protein: recombinant; tags: N-terminal GST; dsDNA, one strand shown
# T7 sequence: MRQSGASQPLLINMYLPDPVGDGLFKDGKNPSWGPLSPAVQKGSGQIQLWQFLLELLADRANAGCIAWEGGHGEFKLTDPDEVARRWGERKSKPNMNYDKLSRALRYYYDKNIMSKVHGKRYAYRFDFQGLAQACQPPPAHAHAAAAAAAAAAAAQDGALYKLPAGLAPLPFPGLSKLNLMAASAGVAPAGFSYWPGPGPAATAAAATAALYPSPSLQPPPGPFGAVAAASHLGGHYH
# Method in brief: as §1
# ETV5 = ETV5 (Homo sapiens, UniProt P41161 1-510); settings: protein: recombinant; tags: N-terminal GST; dsDNA, one strand shown
# ETV5, sequence (P41161 whole entry): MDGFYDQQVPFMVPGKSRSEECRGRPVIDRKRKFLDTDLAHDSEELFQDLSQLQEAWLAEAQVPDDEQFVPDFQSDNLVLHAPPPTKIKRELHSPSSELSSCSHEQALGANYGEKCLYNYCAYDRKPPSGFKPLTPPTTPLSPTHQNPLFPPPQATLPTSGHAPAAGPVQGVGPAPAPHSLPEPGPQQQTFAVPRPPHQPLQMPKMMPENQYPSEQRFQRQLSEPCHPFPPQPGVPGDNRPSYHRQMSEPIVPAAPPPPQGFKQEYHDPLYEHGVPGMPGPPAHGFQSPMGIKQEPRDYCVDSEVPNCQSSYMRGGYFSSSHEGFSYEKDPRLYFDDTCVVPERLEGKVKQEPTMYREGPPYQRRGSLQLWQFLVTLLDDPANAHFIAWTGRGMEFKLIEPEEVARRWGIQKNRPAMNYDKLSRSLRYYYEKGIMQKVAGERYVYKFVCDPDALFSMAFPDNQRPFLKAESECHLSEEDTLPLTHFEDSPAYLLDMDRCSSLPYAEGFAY
# Method in brief: as §1
# HSF1 = HSF1 (Homo sapiens, UniProt Q00613 1-529); settings: protein: recombinant; tags: N-terminal GST; chain copies: 3; dsDNA, one strand shown
# HSF1, sequence (Q00613 whole entry): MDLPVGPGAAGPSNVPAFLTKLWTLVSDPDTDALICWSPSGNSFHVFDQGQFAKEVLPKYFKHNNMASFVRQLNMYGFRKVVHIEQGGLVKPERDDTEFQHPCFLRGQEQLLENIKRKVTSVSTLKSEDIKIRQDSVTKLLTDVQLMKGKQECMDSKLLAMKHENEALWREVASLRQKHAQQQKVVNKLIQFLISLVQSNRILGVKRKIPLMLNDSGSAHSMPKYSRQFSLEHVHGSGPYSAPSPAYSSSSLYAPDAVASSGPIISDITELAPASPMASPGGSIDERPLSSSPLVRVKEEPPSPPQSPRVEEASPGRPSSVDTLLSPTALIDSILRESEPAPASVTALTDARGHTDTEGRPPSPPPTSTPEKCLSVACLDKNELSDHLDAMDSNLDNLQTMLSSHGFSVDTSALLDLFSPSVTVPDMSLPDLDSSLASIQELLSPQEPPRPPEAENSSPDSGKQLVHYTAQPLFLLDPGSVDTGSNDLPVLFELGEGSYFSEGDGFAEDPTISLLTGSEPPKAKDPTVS
# Method in brief: as §1
# SPIC = target: T8, SPIC (Homo sapiens, UniProt Q8N5J4 1-248); settings: protein: recombinant; tags: N-terminal GST; dsDNA, one strand shown
# T8 sequence: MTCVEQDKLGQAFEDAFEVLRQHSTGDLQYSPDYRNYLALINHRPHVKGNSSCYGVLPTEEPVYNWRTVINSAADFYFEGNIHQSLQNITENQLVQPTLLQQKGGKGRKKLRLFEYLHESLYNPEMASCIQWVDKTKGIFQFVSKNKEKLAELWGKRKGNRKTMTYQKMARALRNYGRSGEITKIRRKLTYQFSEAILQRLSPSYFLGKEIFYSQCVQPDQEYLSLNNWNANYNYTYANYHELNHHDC
# Method in brief: as §1
# ELF4 = ELF4 (Homo sapiens, UniProt Q99607 1-663); settings: protein: recombinant; tags: N-terminal GST; dsDNA, one strand shown
# ELF4, sequence (Q99607 whole entry): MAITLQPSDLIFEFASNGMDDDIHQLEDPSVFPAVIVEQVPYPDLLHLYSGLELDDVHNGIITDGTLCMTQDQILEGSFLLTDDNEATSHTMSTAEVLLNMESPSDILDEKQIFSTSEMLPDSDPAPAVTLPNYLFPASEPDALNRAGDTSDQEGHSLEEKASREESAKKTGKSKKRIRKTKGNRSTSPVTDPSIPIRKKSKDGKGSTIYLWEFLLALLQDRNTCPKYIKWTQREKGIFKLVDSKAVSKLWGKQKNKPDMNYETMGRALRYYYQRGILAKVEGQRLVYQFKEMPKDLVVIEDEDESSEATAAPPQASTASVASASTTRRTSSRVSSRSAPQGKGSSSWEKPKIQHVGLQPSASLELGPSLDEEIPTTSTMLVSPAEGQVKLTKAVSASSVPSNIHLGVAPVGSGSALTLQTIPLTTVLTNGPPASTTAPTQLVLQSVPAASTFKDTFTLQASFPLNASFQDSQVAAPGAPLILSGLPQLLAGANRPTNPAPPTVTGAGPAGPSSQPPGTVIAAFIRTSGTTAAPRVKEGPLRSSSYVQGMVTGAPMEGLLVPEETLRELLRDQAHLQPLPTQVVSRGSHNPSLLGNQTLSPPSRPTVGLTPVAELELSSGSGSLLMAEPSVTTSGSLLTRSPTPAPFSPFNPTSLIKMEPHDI
# Method in brief: as §1
# ELK4 = target: T9, ELK4 (Homo sapiens, UniProt P28324-2 1-405); settings: protein: recombinant; tags: N-terminal GST; dsDNA, one strand shown
# T9 sequence: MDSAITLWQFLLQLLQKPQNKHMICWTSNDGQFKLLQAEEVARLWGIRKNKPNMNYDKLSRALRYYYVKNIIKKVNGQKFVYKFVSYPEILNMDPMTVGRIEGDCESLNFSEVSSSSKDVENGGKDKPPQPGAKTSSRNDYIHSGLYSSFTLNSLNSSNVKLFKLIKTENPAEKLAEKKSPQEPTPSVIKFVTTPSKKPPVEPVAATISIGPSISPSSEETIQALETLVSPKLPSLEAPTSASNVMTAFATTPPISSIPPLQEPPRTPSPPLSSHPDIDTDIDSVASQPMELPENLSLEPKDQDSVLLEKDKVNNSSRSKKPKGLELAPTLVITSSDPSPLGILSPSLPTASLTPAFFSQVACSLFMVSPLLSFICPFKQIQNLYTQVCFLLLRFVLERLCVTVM
# Method in brief: as §1
# ETV2 = target: T10, ETV2 (Homo sapiens, UniProt O00321 1-342); settings: protein: recombinant; tags: N-terminal GST; dsDNA, one strand shown
# T10 sequence: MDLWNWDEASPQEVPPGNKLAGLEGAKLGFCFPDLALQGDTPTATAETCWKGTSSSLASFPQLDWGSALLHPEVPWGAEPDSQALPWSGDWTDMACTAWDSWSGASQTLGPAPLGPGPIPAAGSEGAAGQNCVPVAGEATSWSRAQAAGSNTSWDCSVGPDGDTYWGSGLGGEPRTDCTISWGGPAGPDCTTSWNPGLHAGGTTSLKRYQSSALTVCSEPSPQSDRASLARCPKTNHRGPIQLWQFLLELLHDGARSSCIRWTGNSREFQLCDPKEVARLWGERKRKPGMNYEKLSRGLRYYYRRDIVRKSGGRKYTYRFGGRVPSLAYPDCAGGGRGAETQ
# Method in brief: as §1
# ELF3 = target: T11, ELF3 (Homo sapiens, UniProt P78545 1-371); settings: protein: recombinant; tags: N-terminal GST; dsDNA, one strand shown
# T11 sequence: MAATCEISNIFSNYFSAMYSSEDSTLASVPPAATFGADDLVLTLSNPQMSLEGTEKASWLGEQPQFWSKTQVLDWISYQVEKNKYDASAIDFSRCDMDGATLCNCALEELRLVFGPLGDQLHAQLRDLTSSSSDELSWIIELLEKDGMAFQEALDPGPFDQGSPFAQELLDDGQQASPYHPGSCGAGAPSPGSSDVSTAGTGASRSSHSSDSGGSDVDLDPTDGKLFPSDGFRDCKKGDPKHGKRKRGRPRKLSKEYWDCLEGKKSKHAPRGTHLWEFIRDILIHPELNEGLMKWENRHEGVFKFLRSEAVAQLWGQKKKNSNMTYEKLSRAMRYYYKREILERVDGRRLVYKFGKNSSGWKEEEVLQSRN
# Method in brief: as §1
# CRX = CRX (Homo sapiens, UniProt O43186 1-299); settings: protein: recombinant; tags: N-terminal GST; dsDNA, one strand shown
# CRX, sequence (O43186 whole entry): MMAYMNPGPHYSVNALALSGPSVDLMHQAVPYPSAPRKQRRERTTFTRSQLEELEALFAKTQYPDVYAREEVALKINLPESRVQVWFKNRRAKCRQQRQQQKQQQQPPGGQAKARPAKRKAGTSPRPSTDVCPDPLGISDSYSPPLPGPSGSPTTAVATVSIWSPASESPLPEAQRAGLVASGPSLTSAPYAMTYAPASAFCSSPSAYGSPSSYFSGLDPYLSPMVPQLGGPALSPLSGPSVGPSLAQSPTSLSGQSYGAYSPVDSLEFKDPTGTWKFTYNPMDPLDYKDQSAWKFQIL
# Method in brief: as §1
# ETV1 = ETV1 (Homo sapiens, UniProt P50549 1-477); settings: protein: recombinant; tags: N-terminal GST; dsDNA, one strand shown
# ETV1, sequence (P50549 whole entry): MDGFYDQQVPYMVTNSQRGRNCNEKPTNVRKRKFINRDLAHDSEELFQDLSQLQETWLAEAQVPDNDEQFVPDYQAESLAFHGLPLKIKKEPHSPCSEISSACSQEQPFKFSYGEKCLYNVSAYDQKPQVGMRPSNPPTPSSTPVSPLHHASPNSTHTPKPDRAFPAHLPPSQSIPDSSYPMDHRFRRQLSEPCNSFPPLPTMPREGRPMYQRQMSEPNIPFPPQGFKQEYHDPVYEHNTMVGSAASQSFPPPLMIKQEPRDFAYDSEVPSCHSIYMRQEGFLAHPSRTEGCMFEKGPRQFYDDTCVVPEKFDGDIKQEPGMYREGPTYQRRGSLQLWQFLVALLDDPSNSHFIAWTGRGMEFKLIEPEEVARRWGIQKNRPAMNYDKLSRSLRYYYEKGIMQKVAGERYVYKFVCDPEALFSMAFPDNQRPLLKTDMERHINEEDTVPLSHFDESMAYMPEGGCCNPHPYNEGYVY
# Method in brief: as §1
sequence,measurement,setting,value
TAGCCC,binding signal,FLI1,"1.23 fold enrichment (6-mer frequency, TF over GST control)"
same,binding signal,ELK1,"1.18 fold enrichment (6-mer frequency, TF over GST control)"
same,binding signal,GABPA,"1.12 fold enrichment (6-mer frequency, TF over GST control)"
same,binding signal,ERG,"1.12 fold enrichment (6-mer frequency, TF over GST control)"
same,binding signal,ELF1,"1.08 fold enrichment (6-mer frequency, TF over GST control)"
same,binding signal,EHF,"1.21 fold enrichment (6-mer frequency, TF over GST control)"
same,binding signal,SPI1,"1.13 fold enrichment (6-mer frequency, TF over GST control)"
same,binding signal,SPIB,"1.16 fold enrichment (6-mer frequency, TF over GST control)"
same,binding signal,ELK3,"1.24 fold enrichment (6-mer frequency, TF over GST control)"
same,binding signal,FEV,"1.21 fold enrichment (6-mer frequency, TF over GST control)"
same,binding signal,ETV5,"1.18 fold enrichment (6-mer frequency, TF over GST control)"
same,binding signal,HSF1,"1.19 fold enrichment (6-mer frequency, TF over GST control)"
same,binding signal,SPIC,"1.23 fold enrichment (6-mer frequency, TF over GST control)"
same,binding signal,ELF4,"1.28 fold enrichment (6-mer frequency, TF over GST control)"
same,binding signal,ELK4,"1.15 fold enrichment (6-mer frequency, TF over GST control)"
same,binding signal,ETV2,"1.15 fold enrichment (6-mer frequency, TF over GST control)"
same,binding signal,ELF3,"1.08 fold enrichment (6-mer frequency, TF over GST control)"
same,binding signal,CRX,"1.36 fold enrichment (6-mer frequency, TF over GST control)"
same,binding signal,ETV1,"1.12 fold enrichment (6-mer frequency, TF over GST control)"
